Laboratory results from PubChem BioAssay (Tox21).
Inconclusive results are not listed. A call without a number means that no potency is given here. Active and inactive are the calls of the source. The call rests on the fitted dose curve.

Assay: p53 small molecule agonists, cell-based qHTS assay with human liver microsomes: qHTS cell viability counter screen (AID 1963579); further: nearly all actives have a fitted effect of over 45% in size
Details: p53RE-bla HCT-116 viability, ATP luminescence, 16 h, HLM; series mostly up to 66 µM
Description: National Center for Advancing Translational Sciences [NCATS]
Division of Preclinical Innovation [DPI]
U.S. Environmental Protection Agency [EPA]
National Institutes of Environmental Health Sciences [NIEHS]
National Toxicology Program [NTP]
U.S. Food and Drug Administration [FDA]
p53, a tumor suppressor protein, is activated following cellular insult, including DNA damage and other cellular stresses. The activation of p53 regulates cell fate by inducing DNA repair, cell cycle arrest, apoptosis, or cellular senescence. The activation of p53, therefore, is a good indicator of DNA damage and other cellular stresses. […] The activation of the reporter gene under culture conditions can be detected by fluorescence intensity. This cell line was used to screen the Tox21 10K compound library in the condition of presence of human liver microsomes and to identify agonists that activate the p53 signaling pathway after in vitro metabolic activation (Ooka et al., Archive of Toxicology 96:1975-1987, 2022).
Tox21 Assay Protocol Summary:
The p53RE-bla cells were dispensed at 4,000cells/3ul/well in 1536-well black-clear bottom plates. After the assay plates were incubated at 37 C, 5% CO2 incubator for 5 hours, 23 nL of compounds dissolved in DMSO, positive controls or DMSO only was transferred to the assay plate. Following compound addition, 3 uL of human liver microsomes (XenoTech, Kansas City, KS) at final concentration of 0.5 mg/mL and 1uL of B-Nicotinamide adenine dinucleotide 2'-phosphate (NADPH) at final concentration of 0.5 mg/mL were transferred to the assay plate. The plates were incubated at 37 C for 16 hours. 1 uL of LiveBLAzer detection mixture was added to each well and the plates were incubated at room temperature in the dark for 2 h. Fluorescence intensity at 460 and 530 nm emission and 405 nm excitation were measured by an Envision plate reader. For cell viability readout that measures cytotoxicity, 4 ul/well of CellTiter-Glo reagent was added into the assay plates using a Flying Reagent Dispenser. After 30 min incubation at room temperature, the luminescence intensity in the plates was measured using a ViewLux plate reader.

Structure (SMILES) | Potency | activity change, negative = cytotoxicity
CCCN(CCC)C(=O)C(CCC(=O)O)NC(=O)c1ccccc1 (stereo not given) | inactive | –
NC(=O)N(O)[C@@H]1C=C[C@H](Oc2cccc(Oc3ccc(F)cc3)c2)C1 | inactive | –
CC(C)=CC(=O)C=C(C)C | inactive | –
N[C@@H](CSCCCO)C(=O)O | – | -3.2% [at 13.5 µM] (inactive)
COC(=O)CCCCC(CCSS/C(CCO)=C(\C)N(C=O)Cc1cnc(C)nc1N)SC(C)=O (stereo not given) | inactive | –
CCCCCCCCCCCCCC(=O)OCC | inactive | –
COC(=O)CC#N | inactive | –
SCCCCCCCCS | inactive | –
O=C(O)c1cccc(Oc2ccccc2)c1 | inactive | –
CCOC(=O)C(=O)CCc1ccccc1 | inactive | –
C[C@@H]1O[C@@H](O[C@@H]2[C@@H](O)[C@H](OCCc3ccc(O)c(O)c3)O[C@H](CO[C@@H]3O[C@H](CO)[C@@H](O)[C@H](O)[C@H]3O)[C@H]2OC(=O)/C=C/c2ccc(O)c(O)c2)[C@H](O)[C@H](O)[C@H]1O | inactive | –
CC(C)=CC(=O)O | inactive | –
Nc1ccc2cc(S(=O)(=O)O)cc(O)c2c1 | inactive | –
NC1CCN(c2nc3c(cc2F)c(=O)c(C(=O)O)cn3-c2ccc(F)cc2F)C1 (stereo not given) | inactive | –
Cc1ccc(/C=N/n2c(-c3ccccc3)csc2=S)cc1 | inactive | –
CCCCCCC/C=C/C=O | inactive | –
COc1ccc2c(c1)C(=O)N(CCc1ccc(S(=O)(=O)NC(=O)NC3CCCCC3)cc1)C(=O)C2(C)C | inactive | –
CN1CCCC(n2nc(Cc3ccc(Cl)cc3)c3ccccc3c2=O)CC1 (stereo not given) | inactive | –
CCCCCCCCCC=O | inactive | –
CCCCCCCCCCCCOC(=O)c1ccc(O)cc1 | inactive | –

Structure (SMILES) | Potency | activity change, negative = cytotoxicity
Cc1cccc([N+](=O)[O-])c1C(=O)O | inactive | –
On1nnc2ccccc21 | inactive | –
O=[N+]([O-])c1cccc(S(=O)(=O)NCCNS(=O)(=O)c2cccc([N+](=O)[O-])c2)c1 | inactive | –
O=C1NCN(c2ccccc2)C12CCN(CCCC(c1ccc(F)cc1)c1ccc(F)cc1)CC2 | inactive | –
CCO[Si](C)(CCCOCC1CO1)OCC (stereo not given) | inactive | –
CC(=O)OC[C@H]1O[C@@H](n2ncc(=O)[nH]c2=O)[C@H](OC(C)=O)[C@@H]1OC(C)=O | inactive | –
CC(C)(C)C(=O)O | inactive | –
Nc1ccc(NC(=O)c2ccc(N)cc2)cc1 | inactive | –
CNS(=O)(=O)Cc1ccc2[nH]cc(CCN(C)C)c2c1 | inactive | –
CCCCCCCCCCCCCCCCCCOS(=O)(=O)O | inactive | –
S=c1[nH][nH]c(=S)s1 | inactive | –
CCCCCCCC/C=C\CCCCCCCC(=O)OC[C@@H](O)[C@H]1OC[C@H](O)[C@H]1O | inactive | –
c1ccc(C[P+](c2ccccc2)(c2ccccc2)c2ccccc2)cc1 | inactive | –
Nc1nc(Cl)nc2c1ncn2[C@@H]1O[C@H](CO)[C@@H](O)[C@@H]1F | inactive | –
O=C(/C=C/c1ccccc1)OC/C=C/c1ccccc1 | inactive | –
O=[N+]([O-])c1cc(Cl)c(Cl)c(Cl)c1Cl | inactive | –
CCCC(=O)C(=O)O | inactive | –
CC1OCCC1=O (stereo not given) | inactive | –
CN1CCN(C2=Nc3ccccc3Sc3ccc(Cl)cc32)CC1 | inactive | –
Cc1ccc2oc(CN(Cc3ccccc3)C(=O)Nc3c(F)cc(F)cc3F)c(-c3ccc(Cl)cc3)c2c1 | inactive | –
